Results filed as inconclusive are left out. Unmarked numbers belong to inactive results. The source made the active and inactive calls. Unless noted, calls come from the whole dose curve; as a rule, active = well fitted inhibition curve with a large enough effect; inconclusive = small, poorly fitted or top-dose-only effect; inactive = no such curve, though single readings can be large or run the other way.
Target: Cytochrome P450 2C19 (Homo sapiens) (UniProt P33261)
Test: qHTS Assay for Inhibitors and Substrates of Cytochrome P450 2C19 (AID 899); note: nearly all actives have a fitted effect of over 60% in size; for activity, negative = inhibition: % is set by controls: 0 for no effect and ±100 for the full control effect
Conditions: recombinant CYP2C19, luciferin-H EGE luminescence; series mostly up to 57.1 µM; activity, negative = inhibition: at the top concentration
Procedure, shortened: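 Human CYP2C19 (5nM) with Luciferin-H EGE at 10uM (its KM) in 50mM KPO4 was preincubated with compound for 10 min at 37C. NADPH regeneration started a 60 min 37C reaction. Luciferin was read by luminescence, normalized to 57uM ketoconazole.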
Potency is the fitted concentration of half-maximal effect.

Cytochrome P450 2C19 (Homo sapiens), sequence (P33261 whole entry, looked up): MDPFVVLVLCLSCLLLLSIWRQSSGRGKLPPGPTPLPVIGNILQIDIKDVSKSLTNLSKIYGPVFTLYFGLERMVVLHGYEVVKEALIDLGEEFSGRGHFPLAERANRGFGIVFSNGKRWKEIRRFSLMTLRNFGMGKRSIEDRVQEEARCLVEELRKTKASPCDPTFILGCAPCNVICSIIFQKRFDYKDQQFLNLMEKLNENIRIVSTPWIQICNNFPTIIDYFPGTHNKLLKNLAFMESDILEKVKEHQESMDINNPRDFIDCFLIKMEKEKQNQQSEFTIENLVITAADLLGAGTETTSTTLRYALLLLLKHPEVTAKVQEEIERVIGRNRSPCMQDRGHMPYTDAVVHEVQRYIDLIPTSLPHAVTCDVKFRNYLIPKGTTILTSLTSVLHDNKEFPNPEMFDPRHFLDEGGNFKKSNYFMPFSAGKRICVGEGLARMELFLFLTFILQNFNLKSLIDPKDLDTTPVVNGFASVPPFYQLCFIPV

Question: For `COc1cccc(-c2cncnc2N(C)Cc2ccco2)c1`, which Potency is on record?
Answer: The Potency was 7.94 µM (active).

Question: Which “activity, negative = inhibition” value does the source give for `CCNc1ncc2nc(C)c(=O)n(-c3ccc(OC)cc3)c2n1` here?
Answer: Its value is -3.43%.

Question: Which Potency does the source give for `COc1ccc2[nH]cc(CCNc3ncncc3-c3c(C)noc3C)c2c1` here?
Answer: Its Potency is 3.16 µM (active).

Question: For `COc1ccccc1-c1cc(NCc2ccccc2)ncn1`, which Potency is on record?
Answer: The Potency was 7.94 µM (active).

Question: Which Potency does the source give for `N#Cc1cccc(-c2cncnc2NCc2cccs2)c1` here?
Answer: Its Potency is 7.94 µM (active).

Test system: not listed separately
Test: qHTS Assay for Identification of Small Molecule Agonists for Hypoxia Response Element Signaling Pathway (AID 914; active = well fitted activation curve with a large enough effect in the signal ratio, with a control signal flat, not every such curve was filed as active; the % refers to the signal ratio; for activation: % of control where 0% means no effect)
Conditions: ME-180 (cervical carcinoma) HRE-bla reporter, beta-lactamase ratio, CoCl2, 17 h; activation: stronger effect = higher value
Procedure, shortened: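 HRE-bla ME-180 cells with beta-lactamase reporter under hypoxia response element, compounds with EC50 CoCl2 for 17 hours at 37 C. CCF4 substrate, 460nm/530nm emission ratio gave %Activity; AC50 from titration series.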

Question: Which Potency does the source give for `N#Cc1cccc(-c2nc3cnc(N4CCOCC4)nc3n(C3CC3)c2=O)c1` here?
Answer: Its Potency is 3.16 µM (active).

Question: Which Potency does the source give for `CCNc1ncc2nc(-c3cc(F)cc(F)c3)c(=O)n(C)c2n1` here?
Answer: Its Potency is 3.16 µM (active).

Question: Which activation does the source give for `CCNc1ncc2nc(C)c(=O)n(-c3ccc(OC)cc3)c2n1` here?
Answer: Its activation is -10.1%.

Question: With `CCNc1ncc2nc(-c3cn(C)c4ccccc34)c(=O)n(-c3ccc(OC)cc3)c2n1` as the compound, how does the activation read?
Answer: Its activation is -6.54%.

Question: With `CNc1cc(-c2c(C)noc2C)ncn1` as the compound, how does the Potency read?
Answer: Its Potency is 3.16 µM (active).

— PubChem BioAssay (NCATS)
